Experimental data published in PubChem BioAssay (EPA / NIEHS).
Records with an inconclusive call do not appear. Activity calls are given as the source filed them. How the source made its calls, unless noted: active means hit-call score of the fitted dose curve at least 0.9, where 1 is the maximum; inactive means score below 0.9.

What was measured:
[1] = read-out: Interleukin-1 alpha (IL1a), IL1A (gene 3552); test: BSK_BE3C_IL1a: BioMAP Diversity Plus: BE3C Assay for Interleukin-1 alpha (IL1a) Biomarker Activity (AID 2283016); details: primary human bronchial epithelial cells; actives raise or lower the signal
Summary of the method: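 Measured in human lung primary bronchial epithelial cells: IL-1a by ELISA at 24 h after dosing, with bidirectional fitting against DMSO.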

[2] = read-out: Monocyte Chemoattractant Protein-1 (MCP1), CCL2 (gene 6347); test: BSK_3C_MCP1: BioMAP Diversity Plus: 3C Assay for Monocyte Chemoattractant Protein-1 (MCP1) Biomarker Activity (AID 2283017); details: primary human endothelial cells (HUVEC); actives raise or lower the signal
Summary of the method: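 MCP-1 was measured by ELISA 24 h after dosing in primary HUVEC 3C cultures and fitted in both directions relative to DMSO; cytotoxicity was checked by SRB total-protein staining in parallel wells.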

[3] = read-out: Monocyte Chemoattractant Protein-1 (MCP1), CCL2 (gene 6347); test: BSK_4H_MCP1: BioMAP Diversity Plus: 4H Assay for Monocyte Chemoattractant Protein-1 (MCP1) Biomarker Activity (AID 2283018); details: primary human endothelial cells (HUVEC); actives raise or lower the signal
Summary of the method: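 Primary human umbilical vein endothelium is exposed to chemical for 24 h before MCP-1 is assayed by ELISA. Concentration-response fitted bidirectionally relative to DMSO.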

[4] = read-out: Human Leukocyte Antigen - DR isotype (HLADR), HLA-DRA (gene 3122); test: BSK_3C_HLADR: BioMAP Diversity Plus: 3C Assay for Human Leukocyte Antigen - DR isotype (HLADR) Biomarker Activity (AID 2283019); details: primary human endothelial cells (HUVEC); actives raise or lower the signal
Summary of the method: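 Bidirectional fitting against DMSO was applied to the HLA-DR ELISA signal from human umbilical vein endothelial cells, 24 h post-dose. Cytotoxicity came from parallel SRB total-protein staining; 3C proliferation was counted by SRB at 48 h.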

[5] = read-out: Interleukin-8 (IL8), CXCL8 (gene 3576); test: BSK_3C_IL8: BioMAP Diversity Plus: 3C Assay for Interleukin-8 (IL8) Biomarker Activity (AID 2283020); details: primary human endothelial cells (HUVEC); actives raise or lower the signal
Summary of the method: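 Using DMSO-treated wells as the baseline, bidirectional curve fitting was applied to ELISA-measured IL-8 from human umbilical vein endothelial cultures sampled 24 h after compound addition.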

[6] = read-out: Monokine induced gamma interferon (MIG), CXCL9 (gene 4283); test: BSK_3C_MIG: BioMAP Diversity Plus: 3C Assay for Monokine induced gamma interferon (MIG) Biomarker Activity (AID 2283021); details: primary human endothelial cells (HUVEC); actives raise or lower the signal;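 on AC50: MIG protein level measured by immunoassay in the treated endothelial cultures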
Summary of the method: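 ELISA-measured MIG in dosed HUVEC 3C cultures at 24 h, analysed by bidirectional fitting with DMSO defining baseline activity.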

[7] = target: human Vitamin D Receptor (VDR), VDR (gene 7421) (UniProt P11473); test: ATG_VDR_TRANS: Attagene TRANS-FACTORIAL HepG2 Assay for human Vitamin D Receptor (VDR) (AID 2283022; active means hit-call score of the fitted dose curve at least 0.9, where 1 is the maximum)
Summary of the method: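 Transactivation by an exogenous VDR-Gal4 chimera in transiently transfected HepG2 cells was measured as reporter transcript level 24 hours after chemical treatment. RT-PCR products were analysed by capillary electrophoresis and fitted in the positive direction relative to DMSO.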

[8] = BSK_3C_SRB: Viability Assessment in the BioMAP Diversity Plus: 3C Assay (AID 2283023); details: primary human endothelial cells (HUVEC);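 further: fitted both ways against DMSO so a hit may be signal rise or drop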
Summary of the method: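 Cytotoxicity readout in parallel HUVEC 3C cultures: after 24 h compound exposure, cells fixed with 10% TCA, stained with 0.1% SRB and read at 560 nm. Gain or loss relative to DMSO fitted.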

[9] = read-out: Matrix Metallopeptidase 1 (MMP1), MMP1 (gene 4312); test: BSK_BE3C_MMP1: BioMAP Diversity Plus: BE3C Assay for Matrix Metallopeptidase 1 (MMP1) Biomarker Activity (AID 2283024); details: primary human bronchial epithelial cells; actives raise or lower the signal
Summary of the method: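 In this multiplexed primary-cell system, human bronchial epithelium received chemicals for 24 h before an ELISA for MMP1. Values reflect bidirectional fits normalised to the DMSO baseline.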

[10] = BSK_3C_Vis: BioMAP Diversity Plus: 3C Assay for Morphology Visualization (AID 2283025); details: primary human endothelial cells (HUVEC);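 further: fitted both ways so gain or loss versus DMSO counts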;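 on AC50: light microscopy image of cell morphology used as background control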
Summary of the method: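 Light-microscopy morphology readout, 24 h exposure, human primary umbilical vein endothelium; analysed relative to DMSO with bidirectional fitting.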

[11] = read-out: Pselectin, SELP (gene 6403); test: BSK_4H_Pselectin: BioMAP Diversity Plus: 4H Assay for Pselectin Biomarker Activity (AID 2283026); details: primary human endothelial cells (HUVEC); actives raise or lower the signal
Summary of the method: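 Bidirectional fits against DMSO gave the endpoint. Cells: primary human umbilical vein endothelium, chemical-treated for 24 h before ELISA detection of P-selectin.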

[12] = BSK_4H_SRB: Viability Assessment in the BioMAP Diversity Plus: 4H Assay (AID 2283027); details: primary human endothelial cells (HUVEC);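 further: cells exposed to compound for 24 h before staining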;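 on AC50: curves fitted both ways versus DMSO so AC50 may be loss or gain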
Summary of the method: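 Cytotoxicity read-out in primary human endothelial cells: after 24 h compound exposure, cells were TCA-fixed (10%), stained with 0.1% SRB and absorbance taken at 560 nm. Values fitted in both directions relative to DMSO.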

[13] = BSK_BE3C_SRB: Viability Assessment in the BioMAP Diversity Plus: BE3C Assay (AID 2283028); details: primary human bronchial epithelial cells;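 on AC50: fitted both ways so AC50 may mark signal gain or loss versus DMSO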
Summary of the method: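 Cytotoxicity read-out: SRB (0.1%) staining of TCA-fixed (10%) human lung bronchial epithelial cells, absorbance 560 nm, 24 h post-dosing. Curves fitted both directions relative to DMSO.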

[14] = read-out: Thrombomodulin, THBD (gene 7056); test: BSK_3C_Thrombomodulin: BioMAP Diversity Plus: 3C Assay for Thrombomodulin Biomarker Activity (AID 2283029); details: primary human endothelial cells (HUVEC); actives raise or lower the signal
Summary of the method: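 In a multiplexed primary-cell system, human umbilical vein endothelium received chemical and was assayed 24 h later for thrombomodulin by ELISA. Parallel cultures were SRB-stained (0.1% SRB after 10% TCA fixation, read at 560 nm) to flag cytotoxicity.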

[15] = read-out: Urokinase-type plasminogen activator receptor (uPAR), PLAUR (gene 5329); test: BSK_4H_uPAR: BioMAP Diversity Plus: 4H Assay for Urokinase-type plasminogen activator receptor (uPAR) Biomarker Activity (AID 2283030); details: primary human endothelial cells (HUVEC); actives raise or lower the signal
Summary of the method: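 uPAR level read by ELISA on HUVEC cultures (BioMAP 4H) 24 h post-dosing, analyzed for gain or loss relative to DMSO. Parallel SRB staining assessed overt cytotoxicity.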

[16] = read-out: Vascular endothelial growth factor receptor 2 (Homo sapiens) (UniProt P35968); test: BSK_4H_VEGFRII: BioMAP Diversity Plus: 4H Assay for Vascular endothelial growth factor receptor 2 (VEGFR2) Biomarker Activity (AID 2283031); details: primary human endothelial cells (HUVEC); actives raise or lower the signal;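 on AC50: cell-surface VEGFR2 protein level quantified by ELISA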
Summary of the method: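 Measured by ELISA after 24 h of compound treatment: VEGFR2 on primary human umbilical vein endothelial cells, fitted in both directions relative to DMSO. Parallel cultures received SRB staining (560 nm) for overt cytotoxicity.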

[17] = read-out: Human Leukocyte Antigen - DR isotype (HLADR), HLA-DRA (gene 3122); test: BSK_BE3C_HLADR: BioMAP Diversity Plus: BE3C Assay for Human Leukocyte Antigen - DR isotype (HLADR) Biomarker Activity (AID 2283032); details: primary human bronchial epithelial cells; actives raise or lower the signal
Summary of the method: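 BioMAP BE3C format: human bronchial epithelium, 24 h compound treatment, ELISA detection of HLA-DR, with bidirectional analysis relative to DMSO.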

[18] = read-out: Vascular cell adhesion molecule 1 (VCAM1), VCAM1 (gene 7412); test: BSK_4H_VCAM1: BioMAP Diversity Plus: 4H Assay for Vascular cell adhesion molecule 1 (VCAM1) Biomarker Activity (AID 2283033); details: primary human endothelial cells (HUVEC); actives raise or lower the signal
Summary of the method: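 In this human endothelial (HUVEC) system, biomarker ELISA was run 24 h after compound addition, and total protein in parallel wells was assessed by SRB at 560 nm; DMSO served as negative control.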

[19] = read-out: E-selectin (Homo sapiens) (UniProt P16581); test: BSK_3C_Eselectin: BioMAP Diversity Plus: 3C Assay for Eselectin Biomarker Activity (AID 2283015); details: primary human endothelial cells (HUVEC); actives raise or lower the signal;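 further: cell surface E-selectin protein quantified by ELISA 24 h after dosing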
Summary of the method: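 E-selectin ELISA readout, fitted bidirectionally relative to DMSO, taken 24 h post-dosing in HUVEC cultures of the 3C system. Overt cytotoxicity tracked with sulforhodamine B staining of parallel wells.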

[20] = read-out: Interferon-gamma inducible Protein 10 (IP10), CXCL10 (gene 3627); test: BSK_BE3C_IP10: BioMAP Diversity Plus: BE3C Assay for Interferon-gamma inducible Protein 10 (IP10) Biomarker Activity (AID 2283034); details: primary human bronchial epithelial cells; actives raise or lower the signal
Summary of the method: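 BE3C cells (human bronchial epithelial, primary); 24 h exposure; ELISA for IP-10; DMSO-referenced bidirectional fit.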

Measured: AC50

human Vitamin D Receptor (VDR), VDR (gene 7421), sequence (P11473 whole entry, looked up, the tested form may be a part): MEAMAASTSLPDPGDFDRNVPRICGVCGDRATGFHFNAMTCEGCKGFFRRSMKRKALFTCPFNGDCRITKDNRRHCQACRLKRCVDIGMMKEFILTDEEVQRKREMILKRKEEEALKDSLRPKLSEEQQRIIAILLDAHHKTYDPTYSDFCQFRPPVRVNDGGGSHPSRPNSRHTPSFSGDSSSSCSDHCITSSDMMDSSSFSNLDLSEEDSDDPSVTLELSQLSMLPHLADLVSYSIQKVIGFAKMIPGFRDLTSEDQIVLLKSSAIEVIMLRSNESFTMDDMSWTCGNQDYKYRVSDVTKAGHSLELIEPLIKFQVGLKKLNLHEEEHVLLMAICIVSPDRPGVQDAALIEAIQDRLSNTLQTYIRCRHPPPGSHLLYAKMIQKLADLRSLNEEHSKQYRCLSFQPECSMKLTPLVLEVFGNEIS
E-selectin (Homo sapiens), sequence (P16581 whole entry, looked up): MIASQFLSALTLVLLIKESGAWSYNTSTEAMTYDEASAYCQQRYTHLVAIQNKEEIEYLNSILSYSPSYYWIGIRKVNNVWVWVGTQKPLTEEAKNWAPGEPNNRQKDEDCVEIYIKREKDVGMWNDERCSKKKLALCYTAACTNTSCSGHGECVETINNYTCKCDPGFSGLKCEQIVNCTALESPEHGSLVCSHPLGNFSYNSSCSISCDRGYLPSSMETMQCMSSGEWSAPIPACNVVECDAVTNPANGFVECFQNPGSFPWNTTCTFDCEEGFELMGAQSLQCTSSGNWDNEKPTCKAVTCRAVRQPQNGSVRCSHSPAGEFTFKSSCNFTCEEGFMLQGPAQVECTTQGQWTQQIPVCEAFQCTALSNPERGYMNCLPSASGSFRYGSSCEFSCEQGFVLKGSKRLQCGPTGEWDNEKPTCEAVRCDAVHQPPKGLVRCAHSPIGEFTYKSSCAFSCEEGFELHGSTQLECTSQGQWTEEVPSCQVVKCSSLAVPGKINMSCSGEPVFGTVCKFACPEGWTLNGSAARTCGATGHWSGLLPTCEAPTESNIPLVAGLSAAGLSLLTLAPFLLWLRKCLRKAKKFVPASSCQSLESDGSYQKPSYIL

CCOc1cccc(-n2cc(C(=O)N3CCN(c4cc(C(=O)O)c5ccccc5c4)CC3)nc2-c2ccc(C)cc2)c1
active: [1] 29.2 µM | [2] 23 µM | [3] 23.3 µM | [4] 15.3 µM | [5] 11.9 µM | [6] 35.5 µM | [8] 16.8 µM | [9] 33.4 µM | [10] 38 µM | [11] 26.2 µM | [12] 13.7 µM | [13] 31.3 µM | [15] 12.7 µM | [16] 18.2 µM | [17] 24.5 µM | [18] 29.9 µM
inactive: [7] | [14]

CCCCCCCCCCCCc1ccccc1
active: [4] 33.2 µM | [11] 31.5 µM
inactive: [1] | [2] | [3] | [5] | [6] | [7] | [8] | [9] | [10] | [12] | [13] | [14] | [15] | [16] | [17] | [18]

CC1=CC(=O)CC(C)(C)C1
inactive: [19] | [1] | [3] | [4] | [5] | [6] | [8] | [9] | [10] | [11] | [12] | [13] | [14] | [15] | [16] | [17] | [18]

O=C1CCCCCN1
inactive: [19] | [1] | [3] | [4] | [5] | [6] | [7] | [8] | [9] | [10] | [11] | [12] | [13] | [14] | [15] | [16] | [17] | [18]

CC(C)(O)c1coc(S(=O)(=O)NC(=O)Nc2c3c(cc4c2CCC4)CCC3)c1
inactive: [19] | [1] | [3] | [4] | [5] | [6] | [7] | [8] | [9] | [10] | [11] | [12] | [13] | [14] | [15] | [16] | [17] | [18]

CCCCCCCCO
inactive: [19] | [1] | [3] | [4] | [5] | [6] | [7] | [8] | [9] | [10] | [11] | [12] | [13] | [14] | [15] | [16] | [17] | [18] | [20]
